Experimental findings from PubChem BioAssay (NCI) are described below.

About 83,000 compounds went through this panel and 20% of them were active in at least one assay; those are over-represented in the sample as a whole.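 Method: cells in 96-well plates; compound added at one concentration; 48 h incubation; percent growth measured; values under 10 scored active.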 Values without a mark were called inactive. Activity calls are given as the source filed them.

For the experiment, the system named is A549/ATCC NSCLC. Briefly: NCI-60 one-dose screen, 48 h (100 = growth as untreated, 0 = no growth, -100 = all killed). The note with it: 10 µM unless noted. The method, then: Growth inhibition of the A549/ATCC human Non-Small Cell Lung tumor cell line is measured as a screen for anti-cancer activity. Cells are grown in 96 well plates and exposed to the test compound for 48 hours. Compounds are tested at a single concentration, which is 10^-5 M for most compounds. The reported endpoint is percent growth (GI% or GIPRCNT), where numbers from 0 - 100% represent growth inhibition, and numbers from -100% - 0 represent cell death. For example, a value of 40 represents 60% growth inhibition. A value of 0 means no net growth occurred over the course of the experiment. A value of -40 indicates 40% of cells at the beginning of the experiment died by the end of the experiment. A value of -100 means all cells are dead at the end of the experiment.
NCI-60 Human Tumor Cell Lines Screen was performed using the standard one-dose NCI protocol, which is described in more detail at https://dtp.cancer.gov/discovery_development/nci-60/default.htm.
Compounds with GIPRCNT values below 10 were considered active. Activity score was based on GIPRCNT using the following formula: […]
Score is 0 for GIPRCNT values of 100 or above, 50 for GIPRCNT values of 0, and 100 for GIPRCNT values of -100.
Regarding `C=C1C(=O)O[C@H]2[C@H]1CC/C(COC(=O)NCc1ccc(Cn3c(=O)sn(-c4ccccc4)c3=O)cc1)=C\CC[C@@]1(C)O[C@@H]21`, the growth is 114%. `Nc1ncccc1O`: the growth was 77.9%.

On to `CCOC(=O)C(CCN(C)C)c1ccccc1` (stereo not given), for which the growth is 91.8%.

As to `COc1ccc(C2[C@@H](Cl)C(=O)N2c2cc(OC)c(OC)c(OC)c2)cc1Cl` (stereo not given in full), the growth is 14.8%.

For `O=C(NC1CCC(Br)CC1)C1CCCC(S(=O)(=O)NC2CCCCC2)C1` (stereo not given), the growth was 10.4% [25 µM].

On to `CC(=O)c1ccc(-n2cc(CN3CCN(c4cc5c(cc4F)c(=O)c(C(=O)O)cn5C4CC4)CC3)nn2)cc1`, for which the growth is 89.8%.

Take `C=C1CC[C@@H]2C(C)(C)[C@H](O)CC[C@@]2(C)[C@@H]1COc1ccc2ccc(=O)oc2c1`: the growth is 51.5%. The figure for `Oc1nc(NCc2ccccc2)sc1/C=C1\C=Nc2ncccc21` is 76.9%. In the case of `CCN(CC)CCN1C(=O)c2c(c3c4ccccc4[nH]c3c3ccc4ccccc4c23)C1=O`, the growth was -60.9% (active).

Regarding `Cc1nc2sc(C(=O)Nc3cccc4ccccc34)c(N)c2cc1C(=O)c1ccccc1`, the growth was 23.5%. For the compound `CC(C)(C)c1ccc(S(=O)(=O)Oc2ccc(-c3sc4cc(OS(=O)(=O)c5ccc(C(C)(C)C)cc5)ccc4c3C(=O)c3ccc(OCCN4CCCCC4)cc3)cc2)cc1`, the growth is 87.4%. In the case of `COC(=O)[C@@]1(C)CC[C@]2(C)CC[C@]3(C)C4=CC=C5C(=CC(=O)C(O)=C5C)[C@]4(C)[C@@H](O)C[C@@]3(C)[C@@H]2C1` it was 88.3%; in that of `COc1ccc(/C=C(/C(=O)N2CCNCC2)c2cc(OC)c(OC)c(OC)c2)cc1O`, 41.6%.

For the compound `COc1cc(/C=N/NC(=O)c2ccc(-n3cc(-c4ccccc4)nn3)cc2)cc(OC)c1OC`, the growth is 81.2%. In the case of `O=Nc1ccc(NC(=O)Nc2ccc([N+](=O)[O-])cc2)cc1` it was 95.6%; in that of `CC(C)CCC[C@@H](C)[C@H]1CC[C@H]2[C@@H]3CC=C4c5sc(Nc6cc(C(F)(F)F)cc(C(F)(F)F)c6)nc5CC[C@]4(C)[C@H]3CC[C@]12C`, 92.1%. The figure for `CN(C)c1ccc(C(=S)c2ccc(N(C)C)cc2)cc1` is 67%; for `COc1ccc(-c2nc3c(c(-c4ccc(Cl)cc4)nn3-c3ccccc3)c(-c3ccccc3)c2C#N)cc1` it is 95.9%. In the case of `CCN(CCNc1ccc(C)c2sc3cc(Cl)ccc3c(=O)c12)CC(C)(C)O` it was 50.9%. As to `N#CC1=C(N)Oc2c(sc3c(F)cccc23)C1c1ccc([N+](=O)[O-])cc1` (stereo not given), the growth was 4.46% (active). The figure for `CCOC(=O)c1nnn(Cc2cc(=O)oc3ccc(O)cc23)c1C` is 98.6%. In the case of `Fc1ccc(/C=C/[C@@H]2C[C@@H](F)CCO2)cc1` it was 106%; in that of `CCOC(=O)c1cn2ncnc(Oc3ccc(NC(=O)NC4CC4)c(Cl)c3)c2c1C`, 99.2%. The figure for `O=C(Nc1nc(Cl)nc(Nc2ccc(N3CCOCC3=O)cc2)n1)c1ccc(Cl)s1` is 77.3%; for `COC(=O)/C=C1/SC(=Nc2ccc(F)cc2)N(CCc2c[nH]c3ccc(O)cc23)C1=O` it is 69.5%; for `O=C(CSc1nnnn1-c1ccccc1)Nc1ccc(Oc2ccccc2)cc1` it is 101%. In the case of `CC1(C)N=C(N)N=C(N)N1c1cc(Cl)ccc1Cl`, the growth was 86.7%. In the case of `CCN(CC)CCCNc1cc(OC)c(OC)c2cccnc12` it was 56.4%; in that of `NS(=O)(=O)c1ccc(C(=O)N=Nc2c(O)[nH]c3ccc(Cl)cc23)cc1`, 104%. On to `C/C(=N\Nc1ccccc1)c1ccc(NC2=CC(=O)c3ccccc3C2=O)cc1`, for which the growth is 48.5%. Regarding `O=C(Nc1cccnc1Nc1ccc(Cl)cc1)c1cn(Cc2cccc(Oc3ccccc3)c2)nn1`, the growth was 42.4%. The figure for `Nc1ncnc2c1N=C(c1ccc(F)cc1)CC(c1cccc(Nc3ccnc4cc(Cl)ccc34)c1)N2` (stereo not given) is 83.5%; for `Cc1cc(=O)n(C(=S)Nc2ccc(Cl)cc2)c2cc(O)ccc12` it is 106%; for `COc1ccc2cc(C(=O)N3CCC([C@@H](C)C(=O)NCc4ccc5c(c4)OCO5)CC3)[nH]c2c1` it is 53.7% [50 µM].

For `CCOC(=O)/C(=C(/C)NCC(C)C)c1cc(O)c(O)c2c(C)cc(=O)[nH]c12`, the growth is 45.2%. As to `CN1C(=O)/C(=C/c2ccc(C(=O)Nc3ncc(Cc4cc(Cl)ccc4Cl)s3)cc2)SC1=S`, the growth was 73.3%. Consider `C=C(C)[C@@H]1CC[C@]2(C(=O)N3CCNCC3)CC[C@]3(C)[C@H](CC[C@@H]4[C@@](C)(CCC(=O)N5CCNCC5)[C@H](C(=C)C)CC[C@]43C)[C@@H]12`, for which the growth is 75.2%.

With `O=[N+]([O-])c1ccccc1Sc1ccccc1[N+](=O)[O-]`, the growth is 87.2%. Take `CCOC(=O)c1cnn(CC(C)O)c1NC(=O)NCc1ccccc1C(F)(F)F` (stereo not given): the growth is 82.1%.

As for `CCCCCCCCCCOC(=O)c1nn(C(C)=O)c2cc(C)c(C)cc12`, the growth was 83.8%.
